From PubChem BioAssay (NCI)
Compounds without any hit were thinned out: in the full panel of roughly 79,000, 15% have a hit. A number with no mark means an inactive call. Active and inactive are the calls of the source. Cut-off read from the data, not from the text of the source: active = growth inhibition above about 70%; inactive = the rest.

Assays:
[1] = NCI Yeast Anticancer Drug Screen. Data for the rad50 strain (AID 155);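 note: 0% = growth of vehicle-only cultures of the same strain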; conditions: S. cerevisiae rad50 strain growth inhibition, stronger effect = higher value
Method in brief: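 A DNA repair-deficient yeast mutant serves as the test organism; compound-induced growth inhibition is calculated against vehicle-treated cells.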

[2] = NCI Yeast Anticancer Drug Screen. Data for the mec2-1 strain (AID 157); conditions: S. cerevisiae mec2-1 strain, stronger effect = higher value
Method in brief: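 Compounds were applied to mec2-1 yeast cells. Their growth was then compared with that of vehicle-treated cultures to give growth inhibition.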

[3] = NCI Yeast Anticancer Drug Screen. Data for the sgs1 mgt1 strain (AID 161);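 note: 0% = growth of cultures given vehicle only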; conditions: S. cerevisiae sgs1 mgt1 strain, stronger effect = higher value
Method in brief: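 Compounds are added to genetically altered yeast, and growth is compared with cultures given vehicle alone to give percent inhibition.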

[4] = NCI Yeast Anticancer Drug Screen. Data for the cln2 rad14 strain (AID 165);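 note: 0% = growth equal to vehicle treated cultures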; conditions: S. cerevisiae cln2 rad14 strain, stronger effect = higher value
Method in brief: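 Strain: cln2 rad14 yeast, altered in cell cycle control and DNA damage repair. Read-out: growth inhibition vs vehicle.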

[5] = NCI Yeast Anticancer Drug Screen. Data for the bub3 strain (AID 167); conditions: S. cerevisiae bub3 mutant strain, stronger effect = higher value
Method in brief: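 Inhibition values come from growth of compound-treated mutant yeast normalised to vehicle-treated controls.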

[6] = NCI Yeast Anticancer Drug Screen. Data for the mlh1 rad18 strain (AID 175); conditions: S. cerevisiae mlh1 rad18 strain growth inhibition, stronger effect = higher value
Method in brief: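 A repair-deficient yeast strain is exposed to test compound, and growth is scored relative to vehicle-treated controls.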

[7] = at 5.0 µM (retest, dose inferred, filed as 0.5)
[8] = at 50.0 µM (retest, dose inferred, filed as 5.0)

Row | SMILES | growth inhibition [1, 7] | growth inhibition [1, 8] | growth inhibition ([1]; at 50.0 µM) | growth inhibition [2, 7] | growth inhibition [2, 8] | growth inhibition ([2]; at 50.0 µM) | growth inhibition [3, 7] | growth inhibition [3, 8] | growth inhibition ([3]; at 50.0 µM) | growth inhibition [4, 7] | growth inhibition [4, 8] | growth inhibition ([4]; at 50.0 µM) | growth inhibition [5, 7] | growth inhibition [5, 8] | growth inhibition ([5]; at 50.0 µM) | growth inhibition [6, 7] | growth inhibition [6, 8] | growth inhibition ([6]; at 50.0 µM)
1 | Cn1c(=O)c2c(nnc(-c3ccccc3)[n+]2[O-])n(C)c1=O | -3% | 46% | 99.5% (active) | -1% | 97% (active) | 99.7% (active) | 1% | 90% (active) | 99.7% (active) | 2% | 43% | 99% (active) | -3% | 60% | 99.6% (active) | -6% | 95% (active) | 99.6% (active)
2 | Cc1ccc(C2CC(c3cccc([N+](=O)[O-])c3)=Nc3ccccc3S2)cc1 (configuration not stated) | 0% | 19% | 57.5% | 0% | 31% | 15.9% | -1% | 46% | 57.3% | -6% | -4% | 36.4% | 11% | 78% (active) | 88% (active) | 2% | 29% | 60.8%
3 | Nc1ccc2nc(Nc3ccc(F)cc3)cnc2c1 | -11% | 63% | 63.5% | -9% | 27% | 15.4% | -18% | 36% | 56% | 17% | 49% | 28.9% | 7% | 73% (active) | 60% | 7% | 77% (active) | 65.2%
4 | Cc1cc(C)c(S(=O)(=O)c2c(C)cc(C)cc2C)c(C)c1 | -3% | -7% | 39% | -4% | -9% | 12.5% | -4% | -4% | 6.2% | -5% | -22% | 41.7% | -3% | -6% | 0.65% | -6% | -12% | 1.15%
5 | O=C(O)CSc1ccc(N=C=S)cc1 | -5% | 96% (active) | -8.1% | 3% | 91% (active) | 8.15% | 9% | 93% (active) | -2.75% | -9% | 69% | 4.8% | -27% | 95% (active) | 0.55% | 37% | 98% (active) | -2.35%
6 | O=C(c1ccc(Oc2ccccc2)cc1)C(C(c1ccccc1)N1CCOCC1)N1CCOCC1 (configuration not stated) | -5% | 35% | 61.1% | 12% | 59% | 62.9% | -9% | 81% (active) | 88.8% (active) | -3% | -1% | 54.4% | 0% | 61% | 73% (active) | 20% | 60% | 75.4% (active)
7 | Cc1nn(C(=O)c2ccncc2)c(C)c1N=Nc1ccccc1[N+](=O)[O-] | 49% | 96% (active) | 61.3% | 11% | 93% (active) | 20.6% | 11% | 90% (active) | 84.8% (active) | 21% | 6% | -3.25% | -1% | 14% | 2.4% | 4% | 94% (active) | 26.1%
8 | CN(C)CCNc1ccc([N+](=O)[O-])c2nc3ccccc3c(N)c12 | -34% | -7% | -1.9% | -37% | 6% | -40.8% | 34% | -24% | 45.9% | -17% | 0% | 8.55% | -8% | 12% | -7.15% | -53% | -10% | 65.8%
9 | CC1COC(=O)O1 (configuration not stated) | -31% | -1% | -4.85% | -3% | -2% | -2.35% | 6% | 6% | 6% | 6% | 2% | 15.2% | 3% | 4% | -2% | 7% | 18% | 15.8%
10 | OC(CBr)C[n+]1cccc2cc(Cl)ccc21 (configuration not stated) | 6% | 5% | -40% | 1% | 3% | -13.4% | -1% | 9% | -28.6% | -1% | -6% | 39.8% | -1% | 6% | 2.8% | 2% | -2% | -5.8%
11 | CC(C)N=Cc1cc(I)cc(I)c1O.CC(C)N=Cc1cc(I)cc(I)c1O.[Co] | 99% (active) | 99% (active) | 96.8% (active) | 99% (active) | 99% (active) | 97.6% (active) | 99% (active) | 99% (active) | 97.2% (active) | 98% (active) | 98% (active) | 96.1% (active) | 98% (active) | 99% (active) | 96.5% (active) | 99% (active) | 99% (active) | 97% (active)
12 | COC(=O)CCC(NC(=S)N/N=C(\C)c1cnc2ccccc2n1)C(=O)OC (configuration not stated) | 12% | 12% | 34.1% | 1% | 1% | 16.2% | -5% | -5% | 67.1% | 10% | 10% | 11.1% | 12% | 12% | 26.8% | 15% | 15% | 31.4%
13 | O=C(O)C1CCc2ccc3ccccc3c2C1c1cccc2ccccc12 (configuration not stated) | 42% | 98% (active) | 98.1% (active) | 36% | 98% (active) | 98% (active) | 32% | 98% (active) | 97.7% (active) | 61% | 98% (active) | 97% (active) | 40% | 98% (active) | 97% (active) | 52% | 98% (active) | 98% (active)
14 | COc1ccc2nc3cc(Cl)ccc3c(Nc3ccc(S(N)(=O)=O)cc3)c2c1 | 0% | 17% | 37.5% | 0% | 9% | -11.4% | 0% | 5% | -6.05% | 9% | 3% | -8.25% | -1% | 2% | -11.4% | 1% | 2% | -6.5%
15 | Oc1c(Cl)c(Cl)c2ncccc2c1Cl | 14% | 13% | 55.8% | 10% | 13% | -8.8% | 11% | 15% | 49% | 4% | 5% | -26.4% | 5% | 37% | 48.6% | 7% | 12% | 45.5%
16 | O/N=C(/C[N+]12CN3CN(CN(C3)C1)C2)c1ccc(I)cc1 | 0% | 20% | 91.6% (active) | -4% | 40% | 84% (active) | -4% | 55% | 96.2% (active) | -1% | 23% | 91.7% (active) | 1% | 12% | 77.6% (active) | 12% | 57% | 92% (active)
17 | Cc1nc2c([N+](=O)[O-])c(N3CCCCC3)c([N+](=O)[O-])cc2[nH]1 | 10% | 97% (active) | 98.8% (active) | 13% | 98% (active) | 99% (active) | 13% | 98% (active) | 99.1% (active) | 17% | 94% (active) | 97.7% (active) | 0% | 83% (active) | 98.7% (active) | 8% | 98% (active) | 99.1% (active)
18 | COc1cccc(NC(=S)NC2CC(C)CC(C)(C)C2)c1 (configuration not stated) | 24% | 94% (active) | 86.5% (active) | -11% | 85% (active) | 89.3% (active) | -1% | 94% (active) | 89.8% (active) | 30% | 90% (active) | 86.2% (active) | 8% | 93% (active) | 89.2% (active) | -7% | 93% (active) | 84.8% (active)
19 | COc1ccc(CSC(=S)Nc2ccc(Cl)c(C(F)(F)F)c2)cc1 | 27% | 30% | 89.7% (active) | 15% | 16% | 90.2% (active) | 43% | 49% | 89% (active) | 44% | 38% | 88.7% (active) | 47% | 63% | 88.3% (active) | 17% | 21% | 87.2% (active)
